Assay [1] has as its target Paired box protein Pax-6 (Homo sapiens) (UniProt P26367). The assay is described as follows: ATG_Pax6_CIS: Attagene CIS-FACTORIAL HepG2 Assay for human Paired Box 6 (PAX6) (AID 2282956). The note with it: HepG2 CIS-FACTORIAL PAX6 reporter transcription, RNA readout; actives raise or lower the signal. In a few lines: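 Multiplexed cis-reporter HepG2 system; 24 h treatment; reporter mRNA read by RT-PCR/CE fluorescence; bidirectional fit vs DMSO.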

Assay [2] is described as follows: ATG_PXRE_CIS: Attagene CIS-FACTORIAL HepG2 Assay for human Pregnane X Receptor Element (PXRE) (AID 2282957). The following applies: HepG2 Attagene CIS-FACTORIAL PXRE reporter, mRNA; actives raise or lower the signal. In a few lines: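 Transiently transfected HepG2 cells were dosed and incubated for 24 h. RNA was then isolated, DNase-treated, reverse-transcribed and reporter sequences amplified. Labeled, HpaI-digested fragments were quantified by capillary electrophoresis against DMSO.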

Assay [3] is described as follows: ATG_RORE_CIS: Attagene CIS-FACTORIAL HepG2 Assay for human RAR-related Orphan Receptor Element (RORE) (AID 2282959). The following applies: HepG2 Attagene cis-factorial RORE reporter, mRNA; actives raise or lower the signal. In a few lines:
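Transient MRTU transfection of human HepG2 liver cells (FuGene 6); 24 h compound exposure; TriZol RNA, oligo(dT) RT, PCR, FAM labeling, HpaI cut, CE fragment analysis. DMSO = negative control/baseline.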

A short description of assay [4]: ATG_Sox_CIS: Attagene CIS-FACTORIAL HepG2 Assay for human SRY-box transcription factor (SOX) (AID 2282960). The following applies: HepG2 Attagene cis-factorial SOX reporter, mRNA; actives raise or lower the signal. In outline: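 Endogenous factor activity in human liver HepG2 cells carrying transfected cis-regulated reporter units. RNA taken 24 h post-dose, reverse-transcribed, PCR-amplified and sized by capillary electrophoresis. Gain or loss of signal fitted relative to DMSO.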

The target of assay [5] is Transcription factor Sp1 (Homo sapiens) (UniProt P08047). In words: ATG_Sp1_CIS: Attagene CIS-FACTORIAL HepG2 Assay for human Specificity Protein 1 (Sp1) (AID 2282961). The note with it: HepG2 Sp1 cis-reporter transcription, actives raise or lower the signal. In outline: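 Transient MRTU-transfected HepG2, 24 h compound exposure. Total RNA → oligo(dT) RT → PCR of reporter → 6-FAM primer extension → HpaI digest → CE. Endpoint fitted both directions vs DMSO.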
Sequence of Transcription factor Sp1 (Homo sapiens) (P08047 whole entry, looked up): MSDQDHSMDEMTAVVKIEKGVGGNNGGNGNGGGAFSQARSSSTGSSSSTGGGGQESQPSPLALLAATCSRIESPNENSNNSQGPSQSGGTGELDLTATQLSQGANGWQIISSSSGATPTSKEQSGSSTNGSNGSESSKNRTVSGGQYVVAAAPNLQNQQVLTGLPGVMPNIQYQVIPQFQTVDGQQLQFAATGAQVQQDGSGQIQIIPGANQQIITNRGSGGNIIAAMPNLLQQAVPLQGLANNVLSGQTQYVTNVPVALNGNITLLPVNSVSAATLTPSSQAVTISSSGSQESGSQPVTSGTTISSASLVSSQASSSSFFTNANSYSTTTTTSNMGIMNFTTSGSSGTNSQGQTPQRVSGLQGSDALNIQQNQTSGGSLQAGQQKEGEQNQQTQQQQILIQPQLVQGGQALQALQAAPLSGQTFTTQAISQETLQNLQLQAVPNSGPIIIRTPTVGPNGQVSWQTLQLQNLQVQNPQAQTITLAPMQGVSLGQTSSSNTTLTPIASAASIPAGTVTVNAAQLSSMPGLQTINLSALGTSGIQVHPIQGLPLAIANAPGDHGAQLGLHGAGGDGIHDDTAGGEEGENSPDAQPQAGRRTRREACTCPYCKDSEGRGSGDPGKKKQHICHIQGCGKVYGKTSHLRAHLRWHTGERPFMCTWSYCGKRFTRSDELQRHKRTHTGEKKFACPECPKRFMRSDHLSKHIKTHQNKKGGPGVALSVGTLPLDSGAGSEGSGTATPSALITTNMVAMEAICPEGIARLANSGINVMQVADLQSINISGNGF

The nature of assay [6]: ATG_SREBP_CIS: Attagene CIS-FACTORIAL HepG2 Assay for human Sterol Regulatory Element Binding (SREBP) (AID 2282962). The note with it: HepG2 Attagene cis-factorial SREBP reporter, mRNA; actives raise or lower the signal. In a few lines: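 mRNA induction of transfected cis-promoter reporters in HepG2 cells, 24 h post-dose. Detection: RT-PCR with 6-FAM-labelled products, HpaI digest, capillary electrophoresis. DMSO served as negative control and baseline.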

Assay [7] deals with Signal transducer and activator of transcription 3 (Homo sapiens) (UniProt P40763). The assay is described as follows: ATG_STAT3_CIS: Attagene CIS-FACTORIAL HepG2 Assay for human Signal Transducer and Activator of Transcription 3 (STAT3) (AID 2282963). The note with it: HepG2, Attagene cis-factorial STAT3 reporter transcription; actives raise or lower the signal. In a few lines:
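HepG2 cells transiently transfected with cis-element-driven multiple reporter transcription units; after 24 h chemical exposure, reporter mRNA measured by RT-PCR, 6-FAM primer-extension labelling, HpaI digestion and capillary electrophoresis. Bidirectional fitting versus DMSO baseline.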

Assay [8] can be described thus: ATG_TCF_b_cat_CIS: Attagene CIS-FACTORIAL HepG2 Assay for human T-Cell-Factor with beta-catenin (TCF/b-cat) (AID 2282965). The following applies: HepG2 TCF/beta-catenin cis-reporter transcription, actives raise or lower the signal. In outline: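 HepG2 cells transiently transfected with multiple cis-promoter-regulated reporter transcription units, so endogenous transcription factor activity is measured. Reporter mRNA read 24 hours after dosing by RT-PCR, fluorescent labelling and capillary electrophoresis; bidirectional fitting against DMSO.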

A short description of assay [9]: ATG_TAL_CIS: Attagene CIS-FACTORIAL HepG2 Assay for human TAL Basal Promoter (AID 2282966).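 Further: background control endpoint measuring basal TAL promoter reporter mRNA not a specific factor.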 The following applies: HepG2 Attagene cis-factorial TAL promoter reporter; actives raise or lower the signal. In outline: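 Readout: reporter mRNA, fluorescence by CE. System: HepG2, transient multi-reporter transfection, endogenous TF activity. Exposure: 24 h. Analysis: bidirectional, DMSO-normalized; background control.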

The nature of assay [10]: ATG_TGFb_CIS: Attagene CIS-FACTORIAL HepG2 Assay for human Transforming Growth Factor (TGF) (AID 2282967). The following applies: HepG2 Attagene CIS TGFb reporter, mRNA transcription; actives raise or lower the signal. In outline:
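Transcript-level reporter readout: HepG2 transfectants, 24 h exposure, RNA to cDNA, reporter-specific PCR, fluorescent primer extension, capillary sizing against ROX standards. Gain- or loss-of-signal relative to DMSO.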

Assay [11] has as its target Nuclear receptor subfamily 1 group I member 3 (Homo sapiens) (UniProt Q14994). In words: ATG_CAR_TRANS: Attagene TRANS-FACTORIAL HepG2 Assay for human Constitutive Androstane Receptor (CAR) (AID 2282969; active means hit-call score of the fitted dose curve at least 0.9, where 1 is the maximum;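 further: activators raise reporter mRNA above DMSO so AC50 marks induction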). The note with it: HepG2 Attagene TRANS-FACTORIAL CAR reporter. In a few lines:
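HepG2 cells transiently transfected with multiplexed GAL4-UAS reporter units expressing chimeric NR-Gal4 proteins; compound exposure 24 h. Reporter mRNA measured by RT-PCR, 6-FAM labelling, HpaI digestion and capillary electrophoresis; gain-of-signal fitted against DMSO baseline.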

Assay [12] addresses Steroid hormone receptor ERR1 (Homo sapiens) (UniProt P11474). In words: ATG_ERRa_TRANS: Attagene TRANS-FACTORIAL HepG2 Assay for human Estrogen-Related Receptor alpha (ERRa) (AID 2282971; active means hit-call score of the fitted dose curve at least 0.9, where 1 is the maximum). The note with it: HepG2 Attagene TRANS reporter, ERRa transactivation. In outline:
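HepG2 cells were transiently transfected with multiple GAL4-UAS reporter units, then dosed with compound for 24 h. Total RNA was reverse-transcribed, reporter cDNA PCR-amplified and fluorescently labelled, and fragments resolved by capillary electrophoresis; induction was compared with DMSO.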

Assay [13] is described as follows: ATG_TA_CIS: Attagene CIS-FACTORIAL HepG2 Assay for human TA Basal Promoter (AID 2282964). The following applies: HepG2 Attagene CIS-factorial TA basal promoter reporter; actives raise or lower the signal. In a few lines: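 Multiplexed mRNA reporter assay, HepG2, 24 h. Reporter cDNA amplified, 6-FAM primer-extended, HpaI-cut, CE-sized; DMSO = negative control and baseline.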

A short description of assay [14]: ATG_VDRE_CIS: Attagene CIS-FACTORIAL HepG2 Assay for human Vitamin D Receptor Element (VDRE) (AID 2282968). The following applies: HepG2 VDRE cis-reporter transcription, actives raise or lower the signal. In outline: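 HepG2 cells transiently transfected with cis-element reporter units, dosed 24 h; reporter mRNA measured by RT-PCR, 6-FAM labeling, HpaI digestion and capillary electrophoresis. Activity fitted bidirectionally against DMSO baseline.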

Assay [15] in a line: ATG_GAL4_TRANS: Attagene TRANS-FACTORIAL HepG2 Assay for GAL4 (Internal Marker) (AID 2282976; active means hit-call score of the fitted dose curve at least 0.9, where 1 is the maximum). The note with it: HepG2 Attagene TRANS GAL4 internal marker reporter. In outline:
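Fluorescence from capillary electrophoresis of labelled RT-PCR products quantifies reporter mRNA induction after 24 h dosing of HepG2 cells carrying transfected GAL4-UAS reporter transcription units. Vehicle DMSO serves as baseline.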

Assay [16] has as its target X-box-binding protein 1 (Homo sapiens) (UniProt P17861). In words: ATG_Xbp1_CIS: Attagene CIS-FACTORIAL HepG2 Assay for human X-box Binding Protein 1 (XBP1) (AID 2282972). The following applies: HepG2 XBP1 cis-element reporter, Attagene multiplex; actives raise or lower the signal. In a few lines:
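Fluorescence-labelled cDNA fragments from reporter transcripts, separated by capillary electrophoresis, give the signal. Source: HepG2 cells transfected with promoter-driven reporter units, harvested 24 h post-dose. DMSO served as reference for bidirectional curve fitting.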

The target of assay [17] is Estrogen-related receptor gamma (Homo sapiens) (UniProt P62508). In words: ATG_ERRg_TRANS: Attagene TRANS-FACTORIAL HepG2 Assay for human Estrogen-Related Receptor gamma (ERRg) (AID 2282977; active means hit-call score of the fitted dose curve at least 0.9, where 1 is the maximum;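 further: hits increase reporter signal over DMSO so potencies reflect activators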). The note with it: HepG2 Attagene TRANS reporter, ERRg transactivation. In a few lines: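 HepG2 cells transiently transfected with multiplexed GAL4-UAS reporter units and chimeric NR-Gal4 constructs were exposed to test chemicals for 24 h. Reporter mRNA was measured by RT-PCR, 6-FAM primer extension, HpaI digestion and capillary electrophoresis; gain-of-signal versus DMSO.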
Sequence of Estrogen-related receptor gamma (Homo sapiens) (P62508 whole entry, looked up, the tested form may be a part): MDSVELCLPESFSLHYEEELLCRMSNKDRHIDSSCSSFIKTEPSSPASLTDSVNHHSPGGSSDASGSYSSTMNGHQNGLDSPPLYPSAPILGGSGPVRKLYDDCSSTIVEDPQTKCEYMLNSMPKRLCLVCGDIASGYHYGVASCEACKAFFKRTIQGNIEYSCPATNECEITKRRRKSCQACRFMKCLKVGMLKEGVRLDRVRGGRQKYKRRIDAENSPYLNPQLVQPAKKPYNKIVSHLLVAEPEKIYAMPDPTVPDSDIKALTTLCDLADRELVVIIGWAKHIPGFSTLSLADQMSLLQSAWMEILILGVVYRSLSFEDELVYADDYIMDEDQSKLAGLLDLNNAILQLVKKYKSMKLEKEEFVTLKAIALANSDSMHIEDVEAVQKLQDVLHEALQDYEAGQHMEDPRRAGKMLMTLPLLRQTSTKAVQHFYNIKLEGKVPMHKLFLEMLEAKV

Assay [18] concerns the target Estrogen receptor (Homo sapiens) (UniProt P03372). In words: ATG_ERa_TRANS: Attagene TRANS-FACTORIAL HepG2 Assay for human Estrogen Receptor alpha (ERa) (AID 2282970; active means hit-call score of the fitted dose curve at least 0.9, where 1 is the maximum). The note with it: HepG2 Attagene TRANS ERa GAL4 reporter, mRNA. In outline:
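Transactivation via ERa-Gal4 chimera in HepG2; 24 hour incubation; reporter mRNA detected by fluorescence RT-PCR and capillary electrophoresis.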

Assay [19] can be described thus: ATG_M_19_TRANS: Attagene TRANS-FACTORIAL HepG2 Assay for M19 Transcription Factor (Internal Marker) (AID 2282974; active means hit-call score of the fitted dose curve at least 0.9, where 1 is the maximum). The following applies: HepG2 Attagene TRANS-FACTORIAL M19 internal marker reporter. In outline:
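Fluorescence of 6-FAM-labelled reporter cDNA fragments, separated by capillary electrophoresis, served as the readout. These derived from HepG2 cells carrying transfected GAL4-UAS reporter units after 24 h dosing, with DMSO as negative control.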

Results filed as inconclusive are left out. Activity calls are given as the source filed them. How the source made its calls, unless noted: active means hit-call score of the fitted dose curve at least 0.9, where 1 is the maximum; inactive means score below 0.9.

Among the data in PubChem BioAssay (EPA / NIEHS) are outcome and AC50 values, retold here.

What is called AC50 is the concentration at which the activity in the assay is half-maximal.

Sequence of Paired box protein Pax-6 (Homo sapiens) (P26367 whole entry, looked up): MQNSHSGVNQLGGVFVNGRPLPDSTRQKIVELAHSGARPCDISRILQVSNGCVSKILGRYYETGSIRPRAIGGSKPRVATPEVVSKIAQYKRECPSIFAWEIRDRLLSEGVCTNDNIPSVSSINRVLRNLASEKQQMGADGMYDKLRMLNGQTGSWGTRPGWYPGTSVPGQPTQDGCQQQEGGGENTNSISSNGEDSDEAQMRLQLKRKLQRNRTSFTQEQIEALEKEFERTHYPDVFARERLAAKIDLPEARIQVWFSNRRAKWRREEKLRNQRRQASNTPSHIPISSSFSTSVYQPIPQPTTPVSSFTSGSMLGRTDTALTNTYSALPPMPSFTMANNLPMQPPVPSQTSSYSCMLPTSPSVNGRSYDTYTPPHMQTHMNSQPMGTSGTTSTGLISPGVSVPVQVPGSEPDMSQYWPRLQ
Sequence of X-box-binding protein 1 (Homo sapiens) (P17861 whole entry, looked up, the tested form may be a part): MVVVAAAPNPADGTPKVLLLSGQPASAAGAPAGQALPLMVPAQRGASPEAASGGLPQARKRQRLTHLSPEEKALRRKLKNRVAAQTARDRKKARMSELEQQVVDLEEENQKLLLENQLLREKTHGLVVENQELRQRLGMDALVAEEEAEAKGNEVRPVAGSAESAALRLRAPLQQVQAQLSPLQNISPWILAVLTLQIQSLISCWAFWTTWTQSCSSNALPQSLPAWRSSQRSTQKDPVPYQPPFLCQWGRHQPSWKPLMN
Sequence of Signal transducer and activator of transcription 3 (Homo sapiens) (P40763 whole entry, looked up): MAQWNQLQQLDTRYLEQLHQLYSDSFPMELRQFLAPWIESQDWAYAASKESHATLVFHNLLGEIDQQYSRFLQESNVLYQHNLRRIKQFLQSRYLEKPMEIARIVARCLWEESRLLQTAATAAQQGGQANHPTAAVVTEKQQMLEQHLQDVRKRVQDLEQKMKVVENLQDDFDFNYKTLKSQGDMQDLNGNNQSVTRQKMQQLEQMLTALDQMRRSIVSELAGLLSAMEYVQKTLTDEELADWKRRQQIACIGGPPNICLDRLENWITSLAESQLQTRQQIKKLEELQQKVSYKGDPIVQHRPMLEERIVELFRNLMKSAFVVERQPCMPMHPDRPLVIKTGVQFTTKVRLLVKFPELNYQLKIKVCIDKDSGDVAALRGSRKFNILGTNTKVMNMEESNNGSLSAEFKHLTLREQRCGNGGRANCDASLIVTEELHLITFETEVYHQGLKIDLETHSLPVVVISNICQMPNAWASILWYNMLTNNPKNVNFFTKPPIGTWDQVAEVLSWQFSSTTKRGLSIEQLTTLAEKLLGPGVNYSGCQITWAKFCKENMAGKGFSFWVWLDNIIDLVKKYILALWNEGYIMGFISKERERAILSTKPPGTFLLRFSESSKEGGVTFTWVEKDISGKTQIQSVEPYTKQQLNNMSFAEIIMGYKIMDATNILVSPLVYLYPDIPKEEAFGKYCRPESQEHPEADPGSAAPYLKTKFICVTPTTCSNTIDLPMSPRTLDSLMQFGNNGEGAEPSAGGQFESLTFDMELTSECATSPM
Sequence of Estrogen receptor (Homo sapiens) (P03372 whole entry, looked up, the tested form may be a part): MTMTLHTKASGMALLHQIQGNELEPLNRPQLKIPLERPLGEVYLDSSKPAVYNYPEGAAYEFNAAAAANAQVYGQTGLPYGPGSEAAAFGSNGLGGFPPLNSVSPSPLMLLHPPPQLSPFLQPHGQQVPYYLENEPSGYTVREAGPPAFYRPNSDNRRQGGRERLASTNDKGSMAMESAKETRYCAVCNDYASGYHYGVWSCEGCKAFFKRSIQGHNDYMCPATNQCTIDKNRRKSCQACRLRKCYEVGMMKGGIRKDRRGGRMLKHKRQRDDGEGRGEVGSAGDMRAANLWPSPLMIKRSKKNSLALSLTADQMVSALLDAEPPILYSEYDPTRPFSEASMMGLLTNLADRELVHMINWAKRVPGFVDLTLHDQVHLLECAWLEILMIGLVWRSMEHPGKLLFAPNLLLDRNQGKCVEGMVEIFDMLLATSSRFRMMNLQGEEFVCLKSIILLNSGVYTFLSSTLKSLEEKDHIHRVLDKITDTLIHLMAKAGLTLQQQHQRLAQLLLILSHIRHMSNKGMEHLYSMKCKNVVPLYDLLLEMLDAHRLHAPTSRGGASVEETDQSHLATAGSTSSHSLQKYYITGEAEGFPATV
Sequence of Nuclear receptor subfamily 1 group I member 3 (Homo sapiens) (Q14994 whole entry, looked up, the tested form may be a part): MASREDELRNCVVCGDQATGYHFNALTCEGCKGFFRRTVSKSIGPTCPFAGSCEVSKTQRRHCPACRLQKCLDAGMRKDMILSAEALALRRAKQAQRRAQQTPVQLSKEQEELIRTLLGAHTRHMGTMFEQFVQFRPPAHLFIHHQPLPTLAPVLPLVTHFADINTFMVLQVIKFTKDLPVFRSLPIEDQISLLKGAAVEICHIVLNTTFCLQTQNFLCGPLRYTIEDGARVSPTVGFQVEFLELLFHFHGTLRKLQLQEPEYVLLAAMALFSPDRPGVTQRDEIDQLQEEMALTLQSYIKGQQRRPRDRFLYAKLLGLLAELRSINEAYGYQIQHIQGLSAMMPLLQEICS
Sequence of Steroid hormone receptor ERR1 (Homo sapiens) (P11474 whole entry, looked up, the tested form may be a part): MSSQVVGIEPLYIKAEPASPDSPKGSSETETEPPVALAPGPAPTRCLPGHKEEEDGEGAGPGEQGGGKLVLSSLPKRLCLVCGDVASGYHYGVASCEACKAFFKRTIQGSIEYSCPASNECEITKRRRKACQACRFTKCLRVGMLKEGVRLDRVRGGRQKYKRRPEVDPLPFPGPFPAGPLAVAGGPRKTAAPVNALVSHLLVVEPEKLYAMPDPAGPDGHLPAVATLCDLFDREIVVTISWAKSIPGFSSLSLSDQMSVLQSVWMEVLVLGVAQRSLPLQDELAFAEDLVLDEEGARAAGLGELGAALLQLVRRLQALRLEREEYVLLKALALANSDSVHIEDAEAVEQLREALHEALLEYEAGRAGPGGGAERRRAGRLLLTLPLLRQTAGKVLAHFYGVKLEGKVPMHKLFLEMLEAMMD

Turning to `COc1ccc(C(Cl)=C(c2ccc(OC)cc2)c2ccc(OC)cc2)cc1`, the molecule was called inactive in [1], in assay [3], in [4], in [5], in assay [6] and in assay [7]. For the same molecule, the result in assay [8], in assay [9], in assay [10], in assay [11] and in assay [12] was inactive. Also, the half-maximal activity concentration (AC50) in [2] is 2.54 µM (active).

For the molecule `O=C1OC(=O)c2cc(Oc3ccc4c(c3)C(=O)OC4=O)ccc21`, the molecule was called inactive in assay [1], in assay [2], in assay [3], in [4], in [5] and in [7]. Besides, the outcome in [13], in [8], in assay [9], in [10], in [14] and in [15] was inactive.

Turning to `O=Cc1ccc(CO)o1`, the outcome in [1], in assay [2], in assay [3], in assay [4], in assay [5] and in assay [6] was inactive. In addition, the outcome in assay [7], in assay [13], in assay [8], in assay [10], in assay [14] and in [16] was inactive. Also, the result in assay [15] and in [17] was inactive.

Consider `CC(C)c1ccc2cc(C(C)C)ccc2c1`, for which the call in assay [1], in assay [2], in assay [3], in assay [5], in [6] and in [7] was inactive. In addition, the molecule was called inactive in assay [13], in assay [9], in assay [10], in assay [14] and in assay [16]. Also, the half-maximal activity concentration (AC50) is 59.9 µM (active) in [4] and 13.7 µM (active) in [18].

Turning to `Nc1nc2ccccc2[nH]1`, the molecule was classed as inactive in [1], in assay [2], in [4], in assay [5], in [6] and in [7]. For the same molecule, the call in [8], in [9], in assay [10], in assay [14], in [11] and in assay [18] was inactive.

Consider `O=C(O)C(c1ccc(Cl)cc1)c1ccc(Cl)cc1`, for which the result in assay [1], in assay [3], in assay [4], in assay [5], in [7] and in [13] was inactive. For the same molecule, the call in assay [8], in assay [9], in [16], in [19] and in assay [15] was inactive. For the same molecule, the concentration at half-maximal activity (AC50) in assay [2] is 62.7 µM (active); in assay [18] it was 7.33 µM (active).

With `CCc1ccc2c(c1)C(=O)c1ccccc1C2=O`, the result in assay [1], in assay [3], in [4], in assay [5], in [6] and in assay [13] was inactive. Also, the molecule was classed as inactive in assay [9], in assay [10], in assay [11] and in assay [16]. Further, the AC50 in assay [2] was 3.01 µM (active); in assay [14], 11.6 µM (active); in assay [18] it was 4.61 µM (active).

Take `C=CCOc1c(Br)cc(Br)cc1Br`: the outcome in [1], in [3], in [4], in assay [5], in [6] and in assay [7] was inactive. The result in [13], in assay [9], in assay [10], in assay [11], in [16] and in assay [17] was inactive. In addition, the AC50 in assay [2] was 12.7 µM (active); in assay [14], 23.7 µM (active); in assay [18], 15.7 µM (active).

As to `OC1OCCOC1O` (stereo not drawn), the result in assay [1], in [2], in assay [3], in [4], in [5] and in assay [6] was inactive. Besides, the call in assay [8], in assay [9], in [10], in assay [14], in assay [11] and in assay [18] was inactive. The result in assay [16] and in [15] was inactive.
